From PubChem BioAssay (Tox21) come the findings set out here.

Unmarked numbers belong to inactive results. Where a call stands in place of a potency, no number is given. The source made the active and inactive calls. The call rests on the fitted dose curve.

The assay is described as follows: G protein-coupled receptor (GPCR) small molecule agonists, calcium flux assay: HEK293 wild type cell line counter screen (AID 1920065). The method in brief:
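Non-specific calcium responders were flagged by adding DMSO-dissolved compounds to dye-loaded cells and reading 480/540 nm fluorescence each second for 3 min; ATP served as positive control.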
For orientation: A change in cytosolic calcium serves as a functional read-out for many receptors and channels.

With `Clc1ccccc1Cl`, the Potency result was “inactive”.

On to `O=C/C(Cl)=C(/Cl)C(=O)O`, for which the Potency entry was “inactive”.

For `C[C@]12C=CC3=C4CCC(=O)C=C4CC[C@H]3[C@@H]1CC[C@@H]2O`, the Potency result was “inactive”.

Take `CCCC[N+]1(C)CCCCC1`: the Potency result is “inactive”.

Regarding `CCn1cc[n+](C)c1`, the Potency entry was “inactive”.

`O=C(O)CCl`: the Potency entry was “inactive”.

Consider `O=c1[nH]c(=O)n(Cl)c(=O)n1Cl`, for which the Potency result was “inactive”.

`CCCCC(CC)COC(=O)Cl` (stereo not given): the Potency entry was “inactive”.

As to `CCC1(c2ccc(N)cc2)CCC(=O)NC1=O` (stereo not given), the Potency result is “inactive”.

As for `ClC(Cl)=C(Cl)C(Cl)=C(Cl)Cl`, the Potency entry is “inactive”.

As to `CCCC[n+]1ccccc1`, the Potency entry is “inactive”.

For the molecule `CN(C)c1nc(=O)n(C2CCCCC2)c(=O)n1C`, the Potency entry is “inactive”.

Take `CC(Cl)(Cl)C(=O)O`: the Potency result is “inactive”.

For the molecule `C=C(C)[C@H]1Cc2c(ccc3c2O[C@@H]2COc4cc(OC)c(OC)cc4[C@@H]2C3=O)O1`, the Potency entry is “inactive”.

In the case of `C[C@]12CC[C@H](O)CC1=CC[C@@H]1[C@@H]2CC[C@]2(C)C(=O)CC[C@@H]12`, the Potency result is “inactive”.

For the molecule `COc1ccccc1N`, the Potency result was “inactive”.

Regarding `NNc1ccccc1`, the Potency entry was “inactive”.

In the case of `Nc1ccc(-c2ccc(N)c(N)c2)cc1N`, the Potency entry was “inactive”.

In the case of `Cc1ccc(N)c(C)c1`, the Potency entry is “inactive”.

As to `OCCOCCO`, the Potency result is “inactive”.

With `O=P(OCC(Br)CBr)(OCC(Br)CBr)OCC(Br)CBr` (stereo not given), the Potency result was “inactive”.

Take `CC(C)c1ccc(OP(=O)(Oc2ccc(C(C)C)cc2)Oc2ccc(C(C)C)cc2)cc1`: the Potency result was “inactive”.

`C=CCN1C[C@H](C)N([C@H](c2ccc(C(=O)N(CC)CC)cc2)c2cccc(OC)c2)C[C@H]1C`: the Potency entry is “inactive”.

`CO[C@@H]1[C@H](OC(=O)NC(=O)CCl)CC[C@]2(CO2)[C@H]1[C@@]1(C)O[C@@H]1CC=C(C)C`: the activation was 2.6% [at 11.8 µM].

As for `CCNc1nc(Cl)nc(NCC)n1`, the Potency entry was “inactive”.

In the case of `C=CCOCC1CO1` (stereo not given), the Potency entry was “inactive”.

Turning to `N#CCBr`, the Potency result was “inactive”.

In the case of `CCCCCCCCCCCOC(=O)c1ccccc1C(=O)OCCCCCCCCCCC`, the Potency result is “inactive”.

As to `ClCCN1CCOCC1`, the Potency entry is “inactive”.

With `CCC(=O)O[C@@H]1C=C2CCC3C(CCC4(C)C3CC[C@@H]4OC(=O)CC)C2CC1` (stereo not given in full), the Potency entry is “inactive”.

Take `c1ccc(N=Nc2ccccc2)cc1`: the Potency entry is “inactive”.

Turning to `CCC(C)(C)c1ccc(O)cc1`, the Potency result was “inactive”.

In the case of `Nc1ccc([N+](=O)[O-])cc1N`, the Potency entry is “inactive”.

`CCOC(=O)C(c1c(O)c2ccccc2oc1=O)c1c(O)c2ccccc2oc1=O`: the Potency result is “inactive”.

Consider `O=[N+]([O-])c1ccc(CBr)cc1`, for which the Potency result is “inactive”.

Take `Nc1cccc2ccccc12`: the Potency entry is “inactive”.

With `CCCCCCCCCCOC(=O)c1ccccc1C(=O)OCCCCCCCCCC`, the Potency entry was “inactive”.

As for `C1CC2OC2CC1C1CO1` (stereo not given), the Potency result was “inactive”.

As for `CCN(CC)CCN1C(=O)CN=C(c2ccccc2F)c2cc(Cl)ccc21`, the Potency result was “inactive”.

As for `O=[N+]([O-])c1cc(Cl)c(Cl)c(Cl)c1`, the Potency result was “inactive”.

Consider `CC(=O)C(Cl)Cl`, for which the Potency entry was “inactive”.

On to `Cc1ccccc1N`, for which the Potency result is “inactive”.

Regarding `Cl/C=C\C[N+]12CN3CN(CN(C3)C1)C2`, the Potency entry is “inactive”.

Turning to `CC1CCC(=O)O1` (stereo not given), the Potency result was “inactive”.

For the molecule `CN1CSC(=S)N(C)C1`, the Potency result is “inactive”.

Consider `Oc1ccccc1-c1ccccc1`, for which the Potency entry was “inactive”.

Consider `CC(O)CN(CC(C)O)CC(C)O` (stereo not given), for which the Potency result is “inactive”.

On to `ClCC(Cl)(Cl)Cl`, for which the Potency entry was “inactive”.

For the molecule `O=C(O)C(Cl)(Cl)Br`, the Potency result is “inactive”.

Turning to `CN(C)C(=O)Nc1cccc(C(F)(F)F)c1`, the Potency result is “inactive”.

Turning to `CNC(=O)O/N=C/C(C)(C)S(C)=O` (stereo not given), the Potency entry was “inactive”.

As to `O=P(OCCCl)(OCCCl)OCCCl`, the Potency entry was “inactive”.

Consider `CC1CN1` (stereo not given), for which the Potency result was “inactive”.

Take `CCOC(=O)c1ccccc1N`: the Potency entry is “inactive”.

For the molecule `CC(Cl)C(=O)O` (stereo not given), the Potency result was “inactive”.

In the case of `CN(C)C(=O)Cl`, the Potency result was “inactive”.

As to `CCOP(=O)(O)OCC` (tested in a mixture with another compound), the Potency result was “inactive”.

For `[O]=[Cr](=[O])([OH])[O][Cr](=[O])(=[O])[OH]`, the Potency entry was “inactive”.

As for `CCCOC(=O)c1ccccc1C(=O)OCCC`, the Potency result is “inactive”.

With `c1cc2c(c(N3CCNCC3)c1)OCCO2`, the Potency entry is “inactive”.

On to `CCCCCCCCCCn1cc[n+](C)c1`, for which the Potency result was “inactive”.

Consider `Cc1ccccc1[N+](=O)[O-]`, for which the Potency result is “inactive”.

Consider `CCCCn1cc[n+](C)c1C`, for which the Potency result is “inactive”.

As for `Cc1ccc(C(=O)Cl)cc1`, the Potency result is “inactive”.

Regarding `CCN(CC)C(=O)SCc1ccc(Cl)cc1`, the Potency entry is “inactive”.

For `O=C1c2ccccc2C(=O)N1SC(Cl)(Cl)Cl`, the Potency entry was “inactive”.

Regarding `CCC[N+]1(C)CCCC1`, the Potency entry was “inactive”.

Regarding `O=C(O)COc1cc(Cl)c(Cl)cc1Cl`, the Potency result was “inactive”.

In the case of `CC(C)N(C(=O)SCC(Cl)=C(Cl)Cl)C(C)C`, the Potency result is “inactive”.

Turning to `O=S(=O)(O)C(F)(F)C(F)(F)C(F)(F)C(F)(F)C(F)(F)C(F)(F)C(F)(F)C(F)(F)F`, the Potency result is “inactive”.
